Common to all, as to test: Cytotoxic Profiling of Annotated Libraries Using Quantitative High-Throughput Screening (AID 1296008); note: nearly all actives have a fitted effect of over 60% in size
Holding throughout (details): Five cell lines viability, CellTiter-Glo ATP luminescence, 48-72 h; max response: stronger effect = lower value
(In general: ATP-based viability assays read luminescence as a measure of living cells.)

One assay relates to CRL-7250. The essentials:
(§1)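 Cytotoxicity was measured as CellTiter-Glo ATP luminescence, read after 10 min at room temperature. Compound treatment of the cells lasted 48 or 72 hr at 37 degrees Celsius in a qHTS format.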

The test system of another assay is HEK293. The essentials:
as §1

In a further assay the test system is NIH3T3. The essentials: as §1
A further assay deals with KB-3-1. The essentials: as §1
A further assay concerns HaCat. In outline:
as §1

Here are results for seven compounds from PubChem BioAssay (NCATS).

Molecules are shown by their SMILES. Inconclusive results are not listed. A number with no mark means an inactive call. Activity calls are given as the source filed them. Calls come from the whole dose curve; as a rule, active = well fitted inhibition curve with a large enough effect; inconclusive = small, poorly fitted or top-dose-only effect; inactive = flat fitted curve, though single readings scatter.
% is set by controls: 0 for no effect and ±100 for the full control effect; potency is the fitted concentration of half-maximal effect.

Regarding `COc1cc(OC)cc(-c2ccc3ncc4ccc(=O)n(-c5ccc(N6CCNCC6)c(C(F)(F)F)c5)c4c3c2)c1`, the Potency in the assay on CRL-7250 is 10500 nM (active); in the assay on HEK293, 3720 nM (active); in the assay with NIH3T3, 14800 nM (active).
Consider `CCNC(=O)Nc1ccc(-c2nc3c(c(N4CCOC[C@H]4C)n2)CCN(C2COC2)C3)cc1`, for which the Potency was 296 nM (active) with CRL-7250, 743 nM (active) with HEK293, 1320 nM (active) in the assay on KB-3-1 and 5900 nM (active) in the assay on NIH3T3.
Taken in the same sequence, the figures for `Cn1cc(-c2cnn3c(N)c(Br)c([C@H]4CCCNC4)nc23)cn1` were 20900 nM (active), 418 nM (active), 10500 nM (active) and 662 nM (active).
On to `C[C@@H]1CC[C@@]2(OC1)OC1CC3C4CC=C5CC(O)CCC5(C)C4CCC3(C)C1[C@@H]2C` (some centres not stated), for which the results for the max response in the assay with CRL-7250, in the assay on KB-3-1 and with NIH3T3 were -6.42%, -6.71% and -12.1%, respectively. For the same compound, in the assay with HEK293, the Potency is 10500 nM (active).
Turning to `O=C(C=CC=Cc1ccc2c(c1)OCO2)N1CCCCC1`, the max response with CRL-7250 is -3.96%; in the assay with HaCat, -2.24%; in the assay with KB-3-1, -6.15%. The compound was called inactive in the assay on NIH3T3.
In the case of `CC(=O)O[C@@]12CO[C@H]1C[C@H](O)[C@@]1(C)C(=O)[C@H](O)C3=C(C)[C@@H](OC(=O)C(O)[C@@H](NC(=O)OC(C)(C)C)c4ccccc4)C[C@@](O)([C@@H](OC(=O)c4ccccc4)[C@@H]21)C3(C)C` (some centres not stated), the values for the max response with CRL-7250, in the assay with HEK293 and in the assay on NIH3T3 were -64.7%, -90.2% and -88.1%, respectively. Moreover, the Potency in the assay with KB-3-1 is 52.6 nM (active).
`Cc1ccc([N+](=O)[O-])cc1S(=O)(=O)N(C)N=Cc1cnc2ccc(Br)cn12`: the Potency with CRL-7250 was 18.7 nM (active); with HEK293, 23.5 nM (active); in the assay on KB-3-1 it was 20.9 nM (active); with NIH3T3, 74.3 nM (active).
